# From PubChem BioAssay (NCATS)
# Values joined by “and” are separate entries in the source; they are usually repeats but may differ in a detail not shown here. Equal values may be shown once. A number with no mark means an inactive call. Records with an inconclusive call do not appear. A call without a number means that no potency is given here. Active and inactive are the calls of the source. Unless noted, the call rests on the fitted dose curve; in most records, active means well fitted curve in the direction sought with a large enough effect; inconclusive means small, poorly fitted or top-dose-only effect, or another doubt; inactive means no such curve, though single readings can be large; an effect the other way counts as inactive or inconclusive.
# Legend:
# [1] = biological target: Peroxisome proliferator-activated receptor alpha (Homo sapiens) (UniProt Q07869); experiment: qHTS assay for small molecule agonists of the peroxisome proliferator-activated receptor alpha (PPARalpha) signaling pathway (AID 651778); conditions: PathHunter PPARalpha complementation, chemiluminescence, 6 h; hits give high values
# Sequence of Peroxisome proliferator-activated receptor alpha (Homo sapiens) (Q07869 whole entry, looked up): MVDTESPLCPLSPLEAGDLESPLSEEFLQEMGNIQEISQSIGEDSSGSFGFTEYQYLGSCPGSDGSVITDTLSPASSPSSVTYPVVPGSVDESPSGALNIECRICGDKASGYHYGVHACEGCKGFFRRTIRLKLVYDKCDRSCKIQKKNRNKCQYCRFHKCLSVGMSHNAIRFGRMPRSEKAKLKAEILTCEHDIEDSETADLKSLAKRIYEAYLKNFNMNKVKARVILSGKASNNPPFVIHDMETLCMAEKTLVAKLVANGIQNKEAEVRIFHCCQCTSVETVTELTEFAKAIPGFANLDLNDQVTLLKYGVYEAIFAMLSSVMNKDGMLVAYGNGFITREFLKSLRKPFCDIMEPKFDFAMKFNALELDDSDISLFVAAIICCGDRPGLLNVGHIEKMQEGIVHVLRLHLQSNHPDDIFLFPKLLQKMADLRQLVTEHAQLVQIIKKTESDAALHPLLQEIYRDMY
# Procedure, shortened: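 Chemiluminescence from complemented enzyme reported PPARalpha activation in cells after 6 hr of compound treatment at 37 C. The detection reagent was incubated for 60 min at room temperature, and compounds were scored as agonists.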
# [2] = biological target: Nuclear receptor ROR-gamma (Homo sapiens) (UniProt P51449); experiment: qHTS assay for small molecule antagonists of the retinoid-related orphan receptor gamma (ROR-gamma) signaling pathway (AID 651802); conditions: ROR-gamma antagonist cell reporter assay; series mostly up to 92.2 µM;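 further: CHO cells with doxycycline-induced ROR-gamma expression; luciferase reporter luminescence driven by ROR response element; nearly all actives have a fitted effect of over 60% in size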
# Sequence of Nuclear receptor ROR-gamma (Homo sapiens) (P51449 whole entry, looked up): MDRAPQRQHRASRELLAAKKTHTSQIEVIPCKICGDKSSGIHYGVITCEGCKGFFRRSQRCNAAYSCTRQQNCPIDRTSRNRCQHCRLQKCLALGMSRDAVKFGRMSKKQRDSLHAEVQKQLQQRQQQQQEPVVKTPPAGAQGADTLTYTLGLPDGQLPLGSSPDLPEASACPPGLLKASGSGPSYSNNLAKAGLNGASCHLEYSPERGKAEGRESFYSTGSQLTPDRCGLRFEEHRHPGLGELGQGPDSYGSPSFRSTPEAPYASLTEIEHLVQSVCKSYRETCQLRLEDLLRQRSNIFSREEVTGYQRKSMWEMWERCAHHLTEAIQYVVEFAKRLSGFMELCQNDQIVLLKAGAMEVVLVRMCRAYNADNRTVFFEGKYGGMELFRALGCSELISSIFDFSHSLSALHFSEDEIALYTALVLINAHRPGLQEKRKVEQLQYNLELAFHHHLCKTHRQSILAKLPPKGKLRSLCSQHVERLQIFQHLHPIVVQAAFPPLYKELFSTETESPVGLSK
# Procedure, shortened: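 Doxycycline-induced reporter activity in engineered CHO cells (TET-inducible ROR, RORE-LUC) was measured by luminescence after 16hr compound exposure at 37C.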
# [3] = qHTS for compounds that reverse cellular toxicity of Amyloid beta (A-beta) peptide in yeast: LOPAC Validation Assay (AID 720559); conditions: yeast expressing A-beta; series mostly up to 46.1 µM
# Procedure, shortened: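 Here, A-beta-toxic yeast grow with test compounds at 30 C for 48 hr before optical density at 600 nm is recorded; data are normalized against DMSO and the FeCl3-clioquinol control.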
# [4] = qHTS for Activators of Parkin Expression: LOPAC Validation Assay (NLuc Reporter) (AID 720572); conditions: Parkin promoter NanoLuc reporter cells, luminescence; series mostly up to 46.1 µM
# Procedure, shortened: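 Compound effects on Parkin promoter activity were measured as NanoLuc luminescence after 24 h at 37 C. The neuronal reporter line also carried FLuc, which was read first. LOPAC compounds were tested at 7 concentrations, with normalization to DMSO (0%) and positive control (100%).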
# [5] = qHTS for Activators of Parkin Expression: LOPAC Validation Assay (FLuc Reporter) (AID 720573); conditions: Cell line, PRKN promoter firefly luciferase reporter, vehicle wells = 0, positive control = 100%; series mostly up to 46.1 µM
# Procedure, shortened: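 Readout is FLuc luminescence from neuronal reporter cells (Parkin promoter, FLuc plus NLuc) after 24 h compound exposure in dose response. Values normalized to neutral DMSO and positive-control compounds.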
# [6] = qHTS assay for small molecule agonists of the antioxidant response element (ARE) signaling pathway measured by Nrf2-dependant transcriptional activity (AID 720636; active means well fitted curve in the direction sought with a large enough effect in the repeat runs; an effect the other way counts as inactive or inconclusive;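 further: HepG2 cells with an ARE-driven luciferase reporter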); conditions: ARE-luc HepG2, Nrf2 luciferase reporter, 16 h; series mostly up to 92.4 µM
# Procedure, shortened: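 Cells: ARE-luc HepG2 with Nrf2-responsive luciferase. Medium contained 1% dialyzed FBS. Compound exposure lasted 16 hr at 37 C and 5% CO2, followed by ONE-Glo luciferase detection.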
# [7] = qHTS assay for small molecule antagonists of the retinoid-related orphan receptor gamma (ROR-gamma) signaling pathway - cell viability counter screen (AID 720652; active means well fitted curve in the direction sought with a large enough effect in the repeat runs; an effect the other way counts as inactive or inconclusive;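 further: CHO reporter cells with doxycycline-induced ROR-gamma expression; compound exposure lasted 16 hr before ATP read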); conditions: RORgamma reporter cell line viability counter screen; series mostly up to 92.2 µM
# Procedure, shortened: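 ATP-based viability readout in the ROR-gamma reporter CHO cells after 16 hr compound exposure under doxycycline induction.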
# [8] = qHTS assay for small molecule agonists of the antioxidant response element (ARE) signaling pathway measured by Nrf2-dependant transcriptional activity - cell viability counter screen (AID 720653; active means well fitted curve in the direction sought with a large enough effect in the repeat runs; an effect the other way counts as inactive or inconclusive; further: potency means the concentration at half of the fitted maximal effect); conditions: ARE-bla HepG2 viability, CellTiter-Glo ATP luminescence, 16 h; max response: hits give low values
# Procedure, shortened: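 Cytotoxicity counter screen: intracellular ATP quantified by CellTiter-Glo luminescence in the same ARE-bla HepG2 plates, after 16 h compound exposure and a 2 h beta-lactamase substrate step.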
# [9] = biological target: T1, Hexokinase-4 (Homo sapiens) + Glucokinase regulatory protein (Homo sapiens) (UniProt P35557+Q14397); experiment: qHTS assay for inhibitors of recombinant human GCK-GKRP interaction: Diaphorase-coupled assay (AID 743205); conditions: G6PDH/diaphorase resorufin fluorescence; series mostly up to 57.5 µM
# T1 sequence (P35557 whole entry, looked up): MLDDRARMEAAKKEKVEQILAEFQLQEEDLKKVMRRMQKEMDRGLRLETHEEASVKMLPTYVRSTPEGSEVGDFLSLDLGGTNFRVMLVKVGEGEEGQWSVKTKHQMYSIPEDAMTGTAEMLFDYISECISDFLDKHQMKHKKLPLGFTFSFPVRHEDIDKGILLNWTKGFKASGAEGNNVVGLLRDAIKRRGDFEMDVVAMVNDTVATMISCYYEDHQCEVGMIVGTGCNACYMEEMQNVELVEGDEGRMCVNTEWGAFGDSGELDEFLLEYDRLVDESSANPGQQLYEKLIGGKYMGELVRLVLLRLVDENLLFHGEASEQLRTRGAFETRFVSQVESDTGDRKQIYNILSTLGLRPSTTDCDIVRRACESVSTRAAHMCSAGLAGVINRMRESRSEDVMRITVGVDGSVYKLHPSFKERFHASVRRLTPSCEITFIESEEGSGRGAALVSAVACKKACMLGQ
# T1 sequence (Q14397 whole entry, looked up): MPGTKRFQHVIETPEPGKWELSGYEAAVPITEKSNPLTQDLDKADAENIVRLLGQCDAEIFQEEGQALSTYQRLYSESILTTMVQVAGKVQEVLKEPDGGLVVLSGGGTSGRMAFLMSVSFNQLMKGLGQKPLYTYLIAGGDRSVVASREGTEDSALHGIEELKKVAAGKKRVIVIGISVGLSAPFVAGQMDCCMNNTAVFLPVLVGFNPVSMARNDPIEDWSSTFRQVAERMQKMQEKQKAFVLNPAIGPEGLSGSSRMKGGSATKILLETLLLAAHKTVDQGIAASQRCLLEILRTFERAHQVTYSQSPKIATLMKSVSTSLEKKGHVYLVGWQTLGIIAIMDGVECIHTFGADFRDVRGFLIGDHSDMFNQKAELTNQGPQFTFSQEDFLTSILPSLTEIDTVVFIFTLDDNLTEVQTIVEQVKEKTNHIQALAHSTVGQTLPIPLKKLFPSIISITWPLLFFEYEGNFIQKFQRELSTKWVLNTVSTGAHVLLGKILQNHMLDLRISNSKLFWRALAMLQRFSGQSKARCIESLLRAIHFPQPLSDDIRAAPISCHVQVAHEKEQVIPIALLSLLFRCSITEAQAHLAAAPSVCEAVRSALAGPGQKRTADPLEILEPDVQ
# Procedure, shortened: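 Signal derives from resorufin generated by diaphorase, linked to GCK turnover of glucose (5 mM) and ATP (0.4 mM). Enzyme complex was added after a 20-minute compound preincubation and monitored for 30 minutes.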
# [10] = biological target: T1, Hexokinase-4 (Homo sapiens) + Glucokinase regulatory protein (Homo sapiens); experiment: qHTS assay for inhibitors of recombinant human GCK-GKRP interaction: ADP-Glo assay (AID 743206); conditions: ADP-Glo luminescence, 60 min, 0% = vehicle-only wells with enzyme present; series mostly up to 76.9 µM
# Procedure, shortened: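 Pin-transferred compounds meet a 15 nM GST-GCK/15 nM FLAG-GKRP/2 uM S6P mix (dispense concentrations). ATP is then added to 0.4 mM final with 5 mM glucose, and the reaction runs 60 min at room temperature. ADP is quantified luminescently.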
# [11] = biological target: T1, Hexokinase-4 (Homo sapiens) + Glucokinase regulatory protein (Homo sapiens); experiment: qHTS assay for inhibitors of recombinant human GCK-GKRP interaction: HTRF assay (AID 743207); conditions: recombinant GCK-GKRP HTRF binding, 60 min, with sorbitol-6-phosphate; series mostly up to 57.5 µM
# Procedure, shortened: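 Titration screening format: recombinant GST-GCK and FLAG-GKRP at 5 nM, S6P at 2 uM, labelled anti-tag antibodies, 60 min at RT, dual-wavelength HTRF readout.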
# [12] = qHTS Assay for Identifying Gametocytocidal Compounds (AID 743244);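 further: actives lower the fluorescent signal which means gametocytes are killed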; conditions: P. falciparum 3D7 stage III-V gametocytes, alamarBlue, 72 h; max response: hits give low values
# Procedure, shortened: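 Viability read-out was resazurin reduction (alamarBlue, 24 h) measured at Ex 525/Em 598 nm. Beforehand, late-stage (III-V) 3D7 P. falciparum gametocytes at 20,000 cells/well were incubated with compound 72 h at 37C under 5% CO2.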
# [13] = qHTS assay for cell viability of HEK293 cells (AID 743288); conditions: ATP luminescence (CellTiter-Glo), 18 h; max response: hits give low values; further: nearly all actives have a fitted effect of over 50% in size; further: potency means the concentration at half of the fitted maximal effect
# Procedure, shortened: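 HEK293, 18 h, 37 C, ATP luminescence. Cells at 2,000/well were allowed at least 5 h to settle before dosing; CellTiter-Glo developed 30 min at RT.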
# [14] = qHTS assay for cell viability of the p53RE-bla HCT-116 cell line (AID 743292); conditions: p53RE-bla HCT-116 viability, ATP luminescence, 16 h; series mostly up to 95 µM; further: nearly all actives have a fitted effect of over 55% in size
# Procedure, shortened: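 HCT-116 p53RE-bla cells seeded 4,000/well; 5 h at 37 C; compound (DMSO) added; 16 h at 37 C; CellTiter-Glo added, 30 min RT; luminescence read.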
# [15] = qHTS assay for small molecule disruptors of the mitochondrial membrane potential - 5 hr assay (AID 651755; calls by dose curve; further: nearly all actives have a fitted effect of over 40% in size; further: potency means the concentration at half of the fitted maximal effect); conditions: JC-1-type ratio dye; series mostly up to 92.2 µM
# Procedure, shortened: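 Membrane-potential dye readout: red aggregate (540 ex/590 em) versus green monomer (490 ex/535 em) fluorescence after 30 min dye loading, following 5 hr compound exposure at 37C of overnight-plated HepG2 cells.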
# [16] = biological target: Tumor necrosis factor (Homo sapiens) (UniProt P01375); experiment: qHTS assay to identify small molecules that stimulate Tumor Necrosis Factor-alpha (TNF-alpha) secretion (AID 651757; active means well fitted curve in the direction sought with a large enough effect in the signal ratio; the % refers to the signal ratio); conditions: Human cells, HTRF 665/615 ratio; series mostly up to 92.2 µM
# Sequence of Tumor necrosis factor (Homo sapiens) (P01375 whole entry, looked up): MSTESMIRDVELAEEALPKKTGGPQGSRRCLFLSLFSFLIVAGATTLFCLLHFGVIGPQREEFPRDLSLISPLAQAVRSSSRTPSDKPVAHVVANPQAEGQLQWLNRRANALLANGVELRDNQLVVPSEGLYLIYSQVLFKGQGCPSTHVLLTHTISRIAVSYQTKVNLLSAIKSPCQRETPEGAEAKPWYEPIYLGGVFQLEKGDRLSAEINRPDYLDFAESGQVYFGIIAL
# Procedure, shortened: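 Using 3000 THP-1 cells per well, compounds and controls were applied for 17 hrs at 37 C. Detection followed with two labeled anti-TNF-alpha antibodies (cryptate donor, XL665 acceptor) for 3 hr at room temperature, measured by TR-FRET.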
# [17] = biological target: Arylsulfatase A (Homo sapiens) (UniProt P15289); experiment: qHTS screen for enhancers of Arylsulfatase A (ASA1): LOPAC Validation Assay (AID 720538); conditions: ASA enzyme activity, LOPAC qHTS enhancer assay; series mostly up to 57.5 µM
# Sequence of Arylsulfatase A (Homo sapiens) (P15289 whole entry, looked up): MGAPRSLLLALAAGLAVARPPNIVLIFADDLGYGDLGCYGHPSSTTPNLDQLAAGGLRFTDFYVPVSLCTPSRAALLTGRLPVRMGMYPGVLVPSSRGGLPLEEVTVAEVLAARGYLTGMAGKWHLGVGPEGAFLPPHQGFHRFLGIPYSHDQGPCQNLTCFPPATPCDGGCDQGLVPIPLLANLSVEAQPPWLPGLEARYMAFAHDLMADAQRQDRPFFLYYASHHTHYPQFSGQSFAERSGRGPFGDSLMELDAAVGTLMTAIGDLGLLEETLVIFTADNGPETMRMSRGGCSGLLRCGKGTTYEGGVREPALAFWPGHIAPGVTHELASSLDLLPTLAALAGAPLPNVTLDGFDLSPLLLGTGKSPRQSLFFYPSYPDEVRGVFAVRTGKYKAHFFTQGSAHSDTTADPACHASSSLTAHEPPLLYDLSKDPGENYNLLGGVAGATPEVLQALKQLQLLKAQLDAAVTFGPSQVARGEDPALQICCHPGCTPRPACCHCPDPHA
# Procedure, shortened: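 Cell-based enhancement test: residual ASA activity in SV40-transformed I179S patient fibroblasts is measured by pNCS turnover (0.5mM final, 14h, room temperature) following 48h compound incubation; higher fluorescence indicates activation.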
# [18] = qHTS assay to identify small molecules that stimulate interleukin-8 (IL-8) secretion (AID 651758; active means well fitted activation curve with a large enough effect in the signal ratio; the % refers to the signal ratio; further: potency means the concentration at half of the fitted maximal effect); conditions: HTRF ratio (665/615); series mostly up to 92.2 µM
# Procedure, shortened: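 Secreted IL-8 measured homogeneously by TR-FRET (two labelled anti-IL-8 antibodies, 1-3 h at room temperature) after a 16 h, 37 C compound treatment of THP-1 cells at 2000 cells/well.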
SMILES,max response [1],Potency [2],outcome [3],Potency [4],outcome [5],outcome [6],outcome [7],Potency [8],outcome [9],outcome [10],Potency [11],max response [12],Potency [13],outcome [14],Potency [15],outcome [16],Potency [17],max response [8],max response [13],Potency [18]
Nc1nc(N)c2nc(-c3ccccc3)c(N)nc2n1,-0.436% and -0.649%,inactive,inactive,inactive,inactive,inactive,inactive,25.1 µM (active),inactive,inactive,inactive,-2.09% and -8.78%,31.6 µM (active),inactive,,,,,,
COc1cc(Cc2cnc(N)nc2N)cc(OC)c1OC,-3.22%,,inactive,inactive,inactive,inactive,inactive,,,,,1.83% and 3.42%,,inactive,inactive,inactive,inactive,0.934%,-2.08%,
COC(=O)[C@H]1[C@H]2C[C@@H]3c4[nH]c5cc(OC)ccc5c4CCN3C[C@H]2C[C@@H](OC(=O)c2cc(OC)c(OC)c(OC)c2)[C@@H]1OC,4.44% and 8.97%,,inactive,inactive,inactive,inactive,,,inactive,inactive,inactive,,39.8 µM (active),inactive,26.6 µM (active),inactive,,-16.7% and -9.72%,,
O=c1[nH]c(=O)n([C@H]2C[C@H](O)[C@@H](CO)O2)cc1Br,-2.48%,,inactive,inactive,inactive,inactive,inactive,,inactive,inactive,inactive,2.92% and 14.4%,,inactive,,inactive,,-13.7%,-7.4%,53.1 µM (active)
CC(C)NNC(=O)c1ccncc1,,,inactive,inactive,inactive,,,,inactive,inactive,inactive,-4.04% and 10%,,,,,inactive,,,
NC(=O)N1c2ccccc2C=Cc2ccccc21,-1.1% and -0.275%,inactive,inactive,inactive,,inactive,inactive,,inactive,inactive,inactive,-9.6% and 15.5%,,inactive,,inactive,inactive,-1.67% and -8.32%,-11.6% and -13.8%,
